# Laboratory results: PubChem BioAssay (NCATS)
# “And” between values parts separate entries of the source, which are not always exact repeats. Equal entries are not always repeated. Results filed as inconclusive are left out. A number with no mark means an inactive call. The source made the active and inactive calls. Calls follow the shape of the dose curve; as a rule, active = well fitted cell-killing curve with a large enough effect; inconclusive = small, poorly fitted or top-dose-only effect, or effect the other way; inactive = no such curve, though single readings can be large or run the other way.
# Experiment: Viability qHTS for spleen associated tyrosine kinase inhibitor (SYKi) naive MV4-11 cells (AID 1963823); also: nearly all actives have a fitted effect of over 40% in size
# Conditions: MV4-11 AML viability, CellTiter-Glo luminescence, 72 h; series mostly up to 45 µM; viability (% of control): at the top concentration
# Method in brief: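 qHTS, SYK inhibitor-naive MV4-11; 500 cells/well; 72 hr compound exposure, 37 C; CellTiter-Glo added, 10 min RT; luminescence read.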
# Potency is read from the fitted curve at half-maximal effect.
Compound,Potency,viability (% of control)
Cc1ccc([N+](=O)[O-])[c]2c1[O][Hg]2,0.0944 µM (active),
COc1cc(C[C@@H](C)N)c(OC)cc1Br,,76.5% [at 91.9 µM]
C[C@](O)(COc1ccc(C#N)cc1)C(=O)Nc1ccc(C#N)c(C(F)(F)F)c1,18.6 µM (active),
CS(=O)(=O)c1ccc(C(=O)C2C(=O)CCCC2=O)c([N+](=O)[O-])c1,6.24 µM (active),
C=CCC1(C(C)CC)C(=O)NC(=O)NC1=O (stereo unspecified),,69.3%
CN1C2CCC(C)(C)C1CC(OC(=O)C(O)(c1cccs1)c1cccs1)C2 (stereo unspecified),,56.5%
C=CCC1([C@H](C)CCC)C(=O)NC(=O)NC1=O,,62.8% [at 91.9 µM]
O=C(O)CNC(=O)c1c(O)c2ccccc2n(Cc2ccccc2)c1=O,,95.4%
O=C(O)CNC(=O)C1C(=O)N(C2CCCCC2)C(=O)N(C2CCCCC2)C1=O,,83.4%
C[C@]12CC[C@H]3[C@@H](CCC4=CC(=O)CC[C@@H]43)[C@@H]1CC[C@@H]2O,,63.4%
CCCCCCCCCC(CC)c1ccc(S(=O)(=O)O)cc1 (stereo unspecified),7.7 µM (active),
N[C@@H](Cc1ccc(N(CCCl)CCCl)cc1)C(=O)O,10.6 µM (active) and 833 nM (active),
CC(=O)[C@H]1CC[C@H]2[C@@H]3CC[C@H]4C[C@](C)(O)CC[C@]4(C)[C@H]3CC[C@]12C,,68.3%
NCCc1ccc(O)cc1,,53.4%
CC1(C)CC[C@]2(NC(=O)C(C)(F)F)CC[C@]3(C)[C@H](C(=O)C=C4[C@@]5(C)C=C(C#N)C(=O)C(C)(C)[C@@H]5CC[C@]43C)[C@@H]2C1,3.32 µM (active),
OCCCBr,,61% [at 91.9 µM]
